According to the supplement of paper PMC10338343:
± gives the standard deviation.

Tests used:
[1] = tested on: MILI (PIWIL2) piRISC loaded with L1MC piRNA (26 nt); assay: pre-steady-state target cleavage rate (min^-1); guide: L1MC piRNA 5'p-UAACUAAAUACUAUGCAAGCUGUAGG; higher = faster piRNA-guided slicing of the target;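 also: 1 nM active piRISC with 0.1 nM target library at 33 °C single turnover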
Procedure, shortened: (§1)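 At 33 °C in HEPES–potassium acetate buffer, a transcribed, DNA-blocked target RNA library […] was exposed for 0–8 or 0–960 min to 1 nM active affinity-purified piRISC carrying a single synthetic guide, with or without 500 nM GTSF1 partner protein. Uncleaved targets were sequenced and normalised to depth and to weakly complementary targets. With three trials pooled and k3 capped at 0.0001 min^-1, a burst-and-steady-state fit produced the pre-steady-state cleavage rate.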

[2] = tested on: EfPiwi piRISC loaded with L1MC piRNA (26 nt); assay: pre-steady-state target cleavage rate (min^-1); auxiliary factor: 500 nM Ephydatia muelleri Gtsf1; guide: L1MC piRNA 5'p-UAACUAAAUACUAUGCAAGCUGUAGG; MIWI and MILI are mouse PIWI proteins and EfPiwi is from a freshwater sponge; tags in brackets are library labels; higher = faster piRNA-guided slicing of the target
Procedure, shortened: as §1

[3] = auxiliary factor: 500 nM mouse GTSF1
[4] = auxiliary factor: none (no GTSF1)

UCCUGGAACACGAUGCAUAGUAUUUAGUUA
pre-steady-state target cleavage rate [1, 3]: 0.14 ± 0.017
pre-steady-state target cleavage rate [1, 4]: 0.00495 ± 0.0023
pre-steady-state target cleavage rate [2]: 0.00377 ± 0.0016

UCCUCCUACAGCGUGCAUAGUAUUUAGUUA
pre-steady-state target cleavage rate [1, 3]: 0.309 ± 0.021
pre-steady-state target cleavage rate [1, 4]: 0.00999 ± 0.003
pre-steady-state target cleavage rate [2]: 0.1 ± 0.026

UCCUCGUACAGCUUGCAUAGUAAUUAGUUA
pre-steady-state target cleavage rate [1, 3]: 0.283 ± 0.017
pre-steady-state target cleavage rate [1, 4]: 0.00698 ± 0.0019
pre-steady-state target cleavage rate [2]: 0.111 ± 0.033

UCCUCCUACAGCUUGCAUUGUAUAUAGUUA
pre-steady-state target cleavage rate [1, 3]: 0.177 ± 0.018
pre-steady-state target cleavage rate [1, 4]: 0.00393 ± 0.0025
pre-steady-state target cleavage rate [2]: 0.00608 ± 0.0036

UCCUCCUUCAGCUUGCAUAGUAUUUUGUUA
pre-steady-state target cleavage rate [1, 3]: 0.139 ± 0.021
pre-steady-state target cleavage rate [1, 4]: 0.00287 ± 0.002
pre-steady-state target cleavage rate [2]: 0.00463 ± 0.0027

UCCUGGAAAAGCUUGCAUAGUAUUUAGUUA
pre-steady-state target cleavage rate [1, 3]: 0.249 ± 0.019
pre-steady-state target cleavage rate [1, 4]: 0.00809 ± 0.0029
pre-steady-state target cleavage rate [2]: 0.0119 ± 0.0039

UCCUGGAACAGCUUUCAUAGUAUUUAGUUA
pre-steady-state target cleavage rate [1, 3]: 0.197 ± 0.021
pre-steady-state target cleavage rate [1, 4]: 0.00688 ± 0.0024
pre-steady-state target cleavage rate [2]: 0.00631 ± 0.0025

UCCUGGAACAGCUUGCAUAGUAUUUAGUUUA
pre-steady-state target cleavage rate [1, 3]: 0.321 ± 0.018
pre-steady-state target cleavage rate [1, 4]: 0.00981 ± 0.003
pre-steady-state target cleavage rate [2]: 0.0245 ± 0.0071

UCCUGGAUCAGCUAGCAUAGUAAUUAGUUA
pre-steady-state target cleavage rate [1, 3]: 0.152 ± 0.015
pre-steady-state target cleavage rate [1, 4]: 0.00502 ± 0.0022
pre-steady-state target cleavage rate [2]: 0.00458 ± 0.0024

UCCUGGAUGUCCUUGCAUAGUAUUUAGUUA [g2:g19:cont:t1A]
pre-steady-state target cleavage rate [1, 3]: 0.119 ± 0.018
pre-steady-state target cleavage rate [1, 4]: 0.00813 ± 0.0021
pre-steady-state target cleavage rate [2]: 0.00824 ± 0.003

UCCUGCAACACCUUGCAUAGUAUUUAGUUA
pre-steady-state target cleavage rate [1, 3]: 0.192 ± 0.026
pre-steady-state target cleavage rate [1, 4]: 0.00568 ± 0.0027
pre-steady-state target cleavage rate [2]: 0.0123 ± 0.0034

UCCUGGAACAGCUUGCAUAGUAUUUAGGUUA
pre-steady-state target cleavage rate [1, 3]: 0.23 ± 0.041
pre-steady-state target cleavage rate [1, 4]: 0.00413 ± 0.0032
pre-steady-state target cleavage rate [2]: 0.00305 ± 0.0027

UCCUGCUAACAGCUUGCAUAGUAUUUAGUUA
pre-steady-state target cleavage rate [1, 3]: 0.307 ± 0.033
pre-steady-state target cleavage rate [1, 4]: 0.00599 ± 0.0032
pre-steady-state target cleavage rate [2]: 0.0114 ± 0.0038

UCCUGCUACACCUUGGAUAGUAUUUAGUUA
pre-steady-state target cleavage rate [1, 3]: 0.122 ± 0.021
pre-steady-state target cleavage rate [1, 4]: 0.00552 ± 0.0022
pre-steady-state target cleavage rate [2]: 0.00538 ± 0.0021

UCCUGGAUGUCCUUGCAUAGUAUUUAGUAA
pre-steady-state target cleavage rate [1, 3]: 0.117 ± 0.019
pre-steady-state target cleavage rate [1, 4]: 0.00376 ± 0.0019
pre-steady-state target cleavage rate [2]: 0.00321 ± 0.0025

UCCUCCUACUGCUUGCAUUGUAUUUAGUUA
pre-steady-state target cleavage rate [1, 3]: 0.212 ± 0.013
pre-steady-state target cleavage rate [1, 4]: 0.00808 ± 0.0019
pre-steady-state target cleavage rate [2]: 0.0605 ± 0.016

UCCUGGAACAGCUUGCAUAGUAUUUAGUCA
pre-steady-state target cleavage rate [1, 3]: 0.224 ± 0.024
pre-steady-state target cleavage rate [1, 4]: 0.00732 ± 0.0022
pre-steady-state target cleavage rate [2]: 0.0042 ± 0.0024

UCCUCGAUCAGCUUGCAUAGUAUUUAGUAA
pre-steady-state target cleavage rate [1, 3]: 0.269 ± 0.017
pre-steady-state target cleavage rate [1, 4]: 0.00809 ± 0.0023
pre-steady-state target cleavage rate [2]: 0.00989 ± 0.0033

UCCUCCUACAGCUUGCAAAGUAAUUAGUUA
pre-steady-state target cleavage rate [1, 3]: 0.116 ± 0.012
pre-steady-state target cleavage rate [1, 4]: 0.00331 ± 0.0024
pre-steady-state target cleavage rate [2]: 0.00531 ± 0.0022

UCCUGGUACAGGAAGCAUAGUAUUUAGUUA
pre-steady-state target cleavage rate [1, 3]: 0.223 ± 0.025
pre-steady-state target cleavage rate [1, 4]: 0.00538 ± 0.0026
pre-steady-state target cleavage rate [2]: 0.00248 ± 0.0023

UCCUGGAACAGCAUGCAUAGUAUAUAGUUA
pre-steady-state target cleavage rate [1, 3]: 0.247 ± 0.025
pre-steady-state target cleavage rate [1, 4]: 0.0058 ± 0.0025
pre-steady-state target cleavage rate [2]: 0.0106 ± 0.005

UCCUGGAUGUCGAUUGCAUAGUAUUUAGUUA
pre-steady-state target cleavage rate [1, 3]: 0.09 ± 0.012
pre-steady-state target cleavage rate [1, 4]: 0.00748 ± 0.0024
pre-steady-state target cleavage rate [2]: 0.00712 ± 0.0027

UCCUGGAACAGCUUGCAUAGUCUUUAGUUA
pre-steady-state target cleavage rate [1, 3]: 0.197 ± 0.016
pre-steady-state target cleavage rate [1, 4]: 0.00483 ± 0.0022
pre-steady-state target cleavage rate [2]: 0.00979 ± 0.0029

UCCUGGAUGUCCCUUGCAUAGUAUUUAGUUA
pre-steady-state target cleavage rate [1, 3]: 0.116 ± 0.021
pre-steady-state target cleavage rate [1, 4]: 0.00815 ± 0.0024
pre-steady-state target cleavage rate [2]: 0.00608 ± 0.0026

UCCUGGUACAGCUUGCAUAGUAUUUAGUUG [g2:g24:cont:t1G]
pre-steady-state target cleavage rate [1, 3]: 0.218 ± 0.018
pre-steady-state target cleavage rate [1, 4]: 0.00995 ± 0.003
pre-steady-state target cleavage rate [2]: 0.0182 ± 0.0065

UCCUGGAUCAGCUUGGCAUAGUAUUUAGUUA
pre-steady-state target cleavage rate [1, 3]: 0.3 ± 0.061
pre-steady-state target cleavage rate [1, 4]: 0.00341 ± 0.0025
pre-steady-state target cleavage rate [2]: 0.0127 ± 0.0034

UCCUGGUACAGCUUGCAUAGUAUUCUAGUUA
pre-steady-state target cleavage rate [1, 3]: 0.353 ± 0.088
pre-steady-state target cleavage rate [1, 4]: 0.00551 ± 0.0045
pre-steady-state target cleavage rate [2]: 0.0044 ± 0.003

UCCUGCUCCAGCUUGCAUAGUAUUUAGUUA
pre-steady-state target cleavage rate [1, 3]: 0.256 ± 0.017
pre-steady-state target cleavage rate [1, 4]: 0.00969 ± 0.0026
pre-steady-state target cleavage rate [2]: 0.0877 ± 0.024

UCCUGGAACAGCUUCCUUAGUAUUUAGUUA
pre-steady-state target cleavage rate [1, 3]: 0.214 ± 0.018
pre-steady-state target cleavage rate [1, 4]: 0.00562 ± 0.002
pre-steady-state target cleavage rate [2]: 0.00362 ± 0.002

UCCUCCUUACAGCUUGCAUAGUAUUUAGUUA
pre-steady-state target cleavage rate [1, 3]: 0.301 ± 0.014
pre-steady-state target cleavage rate [1, 4]: 0.011 ± 0.0028
pre-steady-state target cleavage rate [2]: 0.117 ± 0.03

UCCUGGAUGUCGAUGUAUAGUAUUUAGUUA
pre-steady-state target cleavage rate [1, 3]: 0.0919 ± 0.011
pre-steady-state target cleavage rate [1, 4]: 0.0069 ± 0.002
pre-steady-state target cleavage rate [2]: 0.00398 ± 0.003

UCCUCACUACAGCUUGCAUAGUAUUUAGUUA
pre-steady-state target cleavage rate [1, 3]: 0.259 ± 0.022
pre-steady-state target cleavage rate [1, 4]: 0.00971 ± 0.0027
pre-steady-state target cleavage rate [2]: 0.0191 ± 0.0067

UCCUGCUACAGCUUGCAAAGUAUUAAGUUA
pre-steady-state target cleavage rate [1, 3]: 0.146 ± 0.019
pre-steady-state target cleavage rate [1, 4]: 0.00367 ± 0.0025
pre-steady-state target cleavage rate [2]: 0.00445 ± 0.0021

UCCUGCUACAGCUUAGCAUAGUAUUUAGUUA
pre-steady-state target cleavage rate [1, 3]: 0.276 ± 0.014
pre-steady-state target cleavage rate [1, 4]: 0.0072 ± 0.0026
pre-steady-state target cleavage rate [2]: 0.0477 ± 0.015

UCCUCCAAGAGCUUGCAUAGUAUUUAGUUA
pre-steady-state target cleavage rate [1, 3]: 0.276 ± 0.013
pre-steady-state target cleavage rate [1, 4]: 0.007 ± 0.0024
pre-steady-state target cleavage rate [2]: 0.0523 ± 0.014

UCCUGGAACAGCUUAGCAUAGUAUUUAGUUA
pre-steady-state target cleavage rate [1, 3]: 0.27 ± 0.019
pre-steady-state target cleavage rate [1, 4]: 0.00815 ± 0.0027
pre-steady-state target cleavage rate [2]: 0.0218 ± 0.0061

UCCUGGAUCAGCUUGCAUAAUAUUUAGUUA
pre-steady-state target cleavage rate [1, 3]: 0.253 ± 0.031
pre-steady-state target cleavage rate [1, 4]: 0.00396 ± 0.0026
pre-steady-state target cleavage rate [2]: 0.0108 ± 0.0031

UCCUGCUACAGCUUGGAUAGUAUUUAGUAA
pre-steady-state target cleavage rate [1, 3]: 0.214 ± 0.032
pre-steady-state target cleavage rate [1, 4]: 0.00334 ± 0.0025
pre-steady-state target cleavage rate [2]: 0.00465 ± 0.0017

UCCUGGAAGAGCUUGCUUAGUAUUUAGUUA
pre-steady-state target cleavage rate [1, 3]: 0.204 ± 0.016
pre-steady-state target cleavage rate [1, 4]: 0.0109 ± 0.0029
pre-steady-state target cleavage rate [2]: 0.0135 ± 0.0043

UCCUCCUACAGCUUGAAUAGUAUUUAGUUA
pre-steady-state target cleavage rate [1, 3]: 0.283 ± 0.015
pre-steady-state target cleavage rate [1, 4]: 0.00723 ± 0.002
pre-steady-state target cleavage rate [2]: 0.0651 ± 0.017

UCCUCCUACAGCUUGGUUAGUAUUUAGUAA
pre-steady-state target cleavage rate [1, 3]: 0.204 ± 0.022
pre-steady-state target cleavage rate [1, 4]: 0.00554 ± 0.0017
pre-steady-state target cleavage rate [2]: 0.00533 ± 0.0032

UCCUGGAACAGCUUGCUUAGUAUUUAGUUA
pre-steady-state target cleavage rate [1, 3]: 0.264 ± 0.01
pre-steady-state target cleavage rate [1, 4]: 0.00723 ± 0.0021
pre-steady-state target cleavage rate [2]: 0.0181 ± 0.005

UCCUGGAUGAGCAUGCAUAGUAUUUAGUAA
pre-steady-state target cleavage rate [1, 3]: 0.21 ± 0.024
pre-steady-state target cleavage rate [1, 4]: 0.00494 ± 0.0024
pre-steady-state target cleavage rate [2]: 0.00596 ± 0.0037

UCCUCCUACUAGCUUGCAUAGUAUUUAGUUA
pre-steady-state target cleavage rate [1, 3]: 0.13 ± 0.013
pre-steady-state target cleavage rate [1, 4]: 0.00589 ± 0.002
pre-steady-state target cleavage rate [2]: 0.127 ± 0.035

UCCUGGAUGUGCUUGCAUAGUAUUAAGUUA
pre-steady-state target cleavage rate [1, 3]: 0.162 ± 0.025
pre-steady-state target cleavage rate [1, 4]: 0.00745 ± 0.0021
pre-steady-state target cleavage rate [2]: 0.00372 ± 0.0032

UCCUGGUACAGCUUGCAUAGUAAUUUAGUUA
pre-steady-state target cleavage rate [1, 3]: 0.186 ± 0.025
pre-steady-state target cleavage rate [1, 4]: 0.0129 ± 0.0045
pre-steady-state target cleavage rate [2]: 0.00647 ± 0.0026

UCCUGGAUCAGGAUGCAUAGUAUUUAGUUA
pre-steady-state target cleavage rate [1, 3]: 0.156 ± 0.012
pre-steady-state target cleavage rate [1, 4]: 0.00724 ± 0.0018
pre-steady-state target cleavage rate [2]: 0.0121 ± 0.0027

UCCUGGAACAGCAUGCAUACUAUUUAGUUA
pre-steady-state target cleavage rate [1, 3]: 0.0727 ± 0.0093
pre-steady-state target cleavage rate [1, 4]: 0.00273 ± 0.0026
pre-steady-state target cleavage rate [2]: 0.00762 ± 0.0026

UCCUGGAUGAGCUUGCAUAUUAUUUAGUUA
pre-steady-state target cleavage rate [1, 3]: 0.0637 ± 0.0072
pre-steady-state target cleavage rate [1, 4]: 0.00304 ± 0.003
pre-steady-state target cleavage rate [2]: 0.00658 ± 0.0032

UCCUGGAUGAGCUUGACAUAGUAUUUAGUUA
pre-steady-state target cleavage rate [1, 3]: 0.0929 ± 0.01
pre-steady-state target cleavage rate [1, 4]: 0.00352 ± 0.0026
pre-steady-state target cleavage rate [2]: 0.00729 ± 0.0021

UCCUGGAACAGCUUGCAAGUAUUUAGUUA
pre-steady-state target cleavage rate [1, 3]: 0.141 ± 0.013
pre-steady-state target cleavage rate [1, 4]: 0.00614 ± 0.0021
pre-steady-state target cleavage rate [2]: 0.00284 ± 0.0019
